From PubChem
Rows were chosen to be rich in hits. Some 7.2% of all compounds tested hit in one or more screens of this group.
PK Bst: modulators of Bacillus stearothermophilus pyruvate kinase | hit rate 1.2% among 51,000 | Potency, µM | purified pyruvate kinase, luminescence ATP production; ribose 5-phosphate activator present at AC10; in the data active means potency below about 11 µM; inconclusive means mostly about 12 µM to 25 µM;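 the screen sought inhibitors and activators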
Tau filament bind: binders of human tau filaments | hit rate 2% among 71,000 | P10636 | recombinant tau filaments, thioflavin S fluorescence, 15 h; filaments grown with octadecylsulfate alongside compound | Potency, µM (top dose mostly 57.1 µM);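 further: actives lower thioflavin S fluorescence by blocking filaments or displacing dye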
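Recombinant tau protein (human, 1 uM final) plus 30 uM ODS in HEPES pH 7.4 with NaCl, DTT and thioflavine S. Compound present from the start; fluorescence at 510 nm after 15 h, 37 C.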
HEK293 cAMP ctrl: raises cAMP in parental HEK293 cells, TSHR agonist counter-screen | parental HEK293 CNG cAMP sensor, membrane potential fluorescence | Potency, µM (series often up to 57.1 µM), actives largely listed as activators | hit rate 2.5% among 73,000 | AID 938; further: nearly all actives have a fitted effect of over 55% in size
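Parental HEK 293 cells stably expressing a modified CNG channel (no TSHR) report cAMP rise as membrane depolarization. Membrane potential dye with 100 uM RO 20-1724 was loaded for 60 min at room temperature, then compound added for 30 min; fluorescence read at 590 nm.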
TSHR ag: agonists of human thyroid stimulating hormone receptor | hit rate 0.48% among 73,000 | Potency, µM (titrated, usually from 57.1 µM), hits mostly activators | HEK293-CNG-TSHR cells (CNG channel as cAMP sensor), membrane potential dye, cAMP | AID 926 | P16473; active means well fitted activation curve with a large enough effect in the main read-out, with a control signal flat, not every such curve was filed as active; inconclusive means small, poorly fitted or top-dose-only effect, or a change in a side signal; inactive means no such curve, though single readings can be large or run the other way; reference of the percent scale not stated here;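 further: the control signal comes from parental cells without the receptor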
Target sequence (P16473 whole entry, looked up): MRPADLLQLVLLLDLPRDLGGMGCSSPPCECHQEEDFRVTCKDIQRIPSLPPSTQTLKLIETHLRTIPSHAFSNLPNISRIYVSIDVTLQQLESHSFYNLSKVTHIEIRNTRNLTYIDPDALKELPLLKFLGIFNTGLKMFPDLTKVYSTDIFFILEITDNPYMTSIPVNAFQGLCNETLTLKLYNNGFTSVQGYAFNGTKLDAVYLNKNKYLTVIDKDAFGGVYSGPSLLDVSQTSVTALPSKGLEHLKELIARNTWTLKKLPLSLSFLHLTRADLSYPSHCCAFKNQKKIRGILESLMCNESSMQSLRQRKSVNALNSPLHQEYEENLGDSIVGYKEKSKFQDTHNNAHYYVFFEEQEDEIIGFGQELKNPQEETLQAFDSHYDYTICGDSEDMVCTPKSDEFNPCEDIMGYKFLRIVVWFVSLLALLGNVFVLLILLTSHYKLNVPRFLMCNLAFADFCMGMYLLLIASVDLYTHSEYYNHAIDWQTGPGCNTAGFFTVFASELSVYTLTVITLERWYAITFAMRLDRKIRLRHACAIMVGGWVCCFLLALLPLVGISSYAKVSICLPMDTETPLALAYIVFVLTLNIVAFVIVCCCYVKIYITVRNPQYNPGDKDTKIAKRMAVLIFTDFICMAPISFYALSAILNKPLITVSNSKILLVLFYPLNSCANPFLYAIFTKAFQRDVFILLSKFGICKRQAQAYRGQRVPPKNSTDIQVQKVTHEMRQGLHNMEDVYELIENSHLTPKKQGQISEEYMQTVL
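HEK 293 cells stably expressing TSHR and a cAMP-gated CNG channel; parental CNG-only cells as counterscreen. Cells preloaded 60 min with membrane potential dye plus 100 uM RO 20-1724, then compound 30 min; fluorescence read at 590 nm.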
FLuc inh: firefly luciferase inhibition; Potency, µM (titrated, usually from 57.1 µM), hits mostly inhibitors; AID 411; purified firefly luciferase, luminescence, 8 min; hit rate 2.2% among 72,000; further: nearly all actives have a fitted effect of over 40% in size
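Inhibition of light generation by firefly luciferase from ATP and luciferin was profiled with concentration-response curves per sample, ATP held at 10 uM within the enzyme's linear range. Plates were read by luminescence after an 8-minute ambient incubation.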
ERK AVP inh: vasopressin-driven ERK pathway inhibition | HEK293-V1b, vasopressin-stimulated pERK AlphaScreen | Potency, µM (titrated, usually from 57.5 µM), usual class: inhibitors | hit rate 0.99% among 72,000 | AID 995; further: nearly all actives have a fitted effect of over 55% in size
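Phosphorylated ERK1/2 detected via AlphaScreen bead proximity in lysates of V1b-expressing HEK293 cells given 25 nM vasopressin for 5 min after 30 min compound exposure (37 °C). AC50 from Hill equation; basal DMSO 0%, vasopressin 100%.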
Large screens that a line does not name were inactive. Unless noted, the call rests on the fitted dose curve; in most records, active means well fitted curve in the direction sought with a large enough effect; inconclusive means small, poorly fitted or top-dose-only effect, or another doubt; inactive means no such curve, though single readings can be large; an effect the other way counts as inactive or inconclusive.

c1cncc(-c2cncnc2-n2ccnc2)c1	HEK293 cAMP ctrl inconclusive, TSHR ag inconclusive (no result: PK Bst)
O=C(c1cc2nc(-c3ccco3)cc(C(F)(F)F)n2n1)N1CCN(c2ccccn2)CC1	Tau filament bind 25µM, ERK AVP inh inconclusive
CN(C)c1ncc2nc(CCc3ccccc3)c(=O)n(-c3ccccc3)c2n1	HEK293 cAMP ctrl inconclusive, TSHR ag inconclusive (no result: PK Bst)
COC(=O)C1=C(C)NC(C)=C(C(=O)OC)C1c1cc2cc(C)ccc2[nH]c1=O	none
COc1ccc(C2C(C(=O)N3CCC(C)CC3)c3ccccc3C(=O)N2C)cc1 (stereo not given)	HEK293 cAMP ctrl inconclusive, TSHR ag inconclusive
COc1cccc(/C=N/NC(=O)c2cc(-c3ccc(C)cc3)n[nH]2)c1O	none (no result: PK Bst, Tau filament bind, FLuc inh, ERK AVP inh)
CCCc1cc(C(=O)Nc2cccc(C(C)=O)c2)no1	ERK AVP inh inconclusive (no result: PK Bst)
CCOC(=O)N1CCN(C(=O)CSc2nnc(-c3ccc(C(C)(C)C)cc3)o2)CC1	FLuc inh 1.3µM, ERK AVP inh inconclusive (no result: PK Bst)
CCNc1ncc2nc(-c3ccc(OC)cc3)c(=O)n(Cc3ccc(F)cc3)c2n1	HEK293 cAMP ctrl inconclusive, TSHR ag inconclusive (no result: PK Bst)
O=C(Nc1ccc(N2CCN(C(=O)c3ccco3)CC2)c(Cl)c1)c1c(F)c(F)c(F)c(F)c1F	none
COc1ccc(CCNC(=O)c2cc3c(=O)n4cccc(C)c4nc3n(Cc3ccncc3)c2=N)cc1	Tau filament bind 3.2µM
CCCN(CCC)c1nc2ccccc2nc1C(C#N)C(=O)OCCOC (stereo not given)	Tau filament bind 1.3µM (no result: TSHR ag)
COc1ccc(C)cc1-n1nnnc1SCn1nnc2ccccc2c1=O	HEK293 cAMP ctrl inconclusive, TSHR ag inconclusive
CC(=O)OC[C@@H]1O[C@H](C/C=N\OC[C@@H](O)[C@H]2O[C@H]3OC(C)(C)O[C@H]3[C@@H]2O)C=C[C@@H]1OC(C)=O	none (no result: PK Bst, Tau filament bind)
CC(C)CC(c1nnnn1Cc1ccco1)N1CCN(C2CCCC2)CC1 (stereo not given)	HEK293 cAMP ctrl 3.2µM, TSHR ag inconclusive
CCc1cc(-c2[nH]ncc2-c2ccc3c(c2)OCO3)c(O)cc1O	HEK293 cAMP ctrl 25µM, TSHR ag inconclusive, ERK AVP inh inconclusive
COc1cccc(Nc2ncc3nc(C)c(=O)n(-c4ccccc4)c3n2)c1	HEK293 cAMP ctrl inconclusive, TSHR ag inconclusive (no result: PK Bst)
O=C(c1cnccn1)N1CCC2(CC1)CN(c1ccccn1)C2	none (no result: PK Bst)
CN1CCc2cc(O)c(O)cc2[C@H](c2ccccc2)C1	ERK AVP inh inconclusive (no result: PK Bst)
FC(F)(F)c1ccccc1-c1cncnc1NCCN1CCOCC1	none (no result: PK Bst)
O=C(CCCOc1ccccc1)N1CCN(c2ccccn2)CC1	HEK293 cAMP ctrl inconclusive, TSHR ag inconclusive, FLuc inh inconclusive, ERK AVP inh 25.1µM (no result: PK Bst)
COc1ccc(-c2noc(C)c2-c2ccc3ccccc3n2)c(O)c1	Tau filament bind 16µM
COC(=O)C(C#N)c1nc2ccccc2nc1N1CCCC1 (stereo not given)	Tau filament bind 16µM, ERK AVP inh inconclusive
CN1CCN(c2ncc3nc(-c4ccccc4)c(=O)n(CCc4ccccc4)c3n2)CC1	none (no result: PK Bst)
COc1ccc(-n2c(C)cc(C(=O)Cn3c(NCCO)nc4ccccc43)c2C)cc1	ERK AVP inh 10µM
CCN1CCN(Cc2ccccc2NC(=O)Nc2ccc(C)cc2)CC1	none
COc1ccc(C(=O)N2CCC3(CCCN(c4ccccc4)C3)CC2)cc1	none (no result: PK Bst)
CCCCNC(=O)c1cc2c(=O)n3cccc(C)c3nc2n(Cc2ccncc2)c1=N	none (no result: PK Bst)
COc1ccc(-c2nnc(-c3ccc(N)cc3)o2)cc1	PK Bst 3.3, FLuc inh 7.9µM
O=C(CCCCCNc1nc(=S)[nH]c2ccccc12)N1CCN(c2ccccn2)CC1	ERK AVP inh 12.6µM (no result: PK Bst)
COc1ccc(CCNC(=O)COC(=O)c2ccco2)cc1OC	none
CN(c1ccc(OCc2nnc(-c3ccccc3)o2)cc1)S(=O)(=O)c1ccccc1	HEK293 cAMP ctrl 16µM, TSHR ag inconclusive
CCN1CCN(Cc2ccc(NC(=O)Nc3ccccc3Cl)cc2)CC1	FLuc inh 16µM (no result: PK Bst)
COc1ccc(-c2cc(-c3ccccc3)nc(N3CCCC3)n2)cc1OC	TSHR ag 3.2µM (no result: PK Bst)
O=C(O)Cn1nc(-c2ccccc2)c2ccccc21	none (no result: PK Bst, ERK AVP inh)
COc1ccc(S(=O)(=O)N2CCCC(C(=O)Nc3ccc(OC)c(OC)c3)C2)cc1 (stereo not given)	none
Cc1c(C(=O)OCc2ccccc2)nnn1-c1nonc1N	none
NC(=O)c1cnn2c(C(F)(F)F)cc(-c3ccc(F)cc3)nc12	PK Bst 2.7, Tau filament bind inconclusive, ERK AVP inh inconclusive
Cc1ccc(S(=O)(=O)N2CCCC(C(=O)NC3=NCCS3)C2)cc1 (stereo not given)	PK Bst 6.3
N#CC(=C1CCCC1)c1nc(-c2ccccc2O)cs1	PK Bst 7.7, Tau filament bind 13µM, HEK293 cAMP ctrl inconclusive, TSHR ag inconclusive, FLuc inh 13µM
CCCn1c(-c2ccc(F)cc2)nc2c(NC3CCN(Cc4ccccc4)CC3)nc(C)nc21	HEK293 cAMP ctrl inconclusive, TSHR ag inconclusive (no result: PK Bst, FLuc inh)
Nc1ccc(N2CCCCCC2)cc1	Tau filament bind 10µM
CC(C)C12CN3CC(C(C)C)(CN(C1)C3c1ccccc1O)C2=O (stereo not given)	HEK293 cAMP ctrl inconclusive, TSHR ag inconclusive (no result: PK Bst)
N#Cc1ccc(CN2CCCC3(CCNCC3)C2)cc1	HEK293 cAMP ctrl inconclusive, TSHR ag inconclusive (no result: PK Bst)
CCOC(=O)c1c(C)nc2ccccn12	ERK AVP inh inconclusive
COC(=O)C1CCN(c2nc3ccccc3nc2C(C#N)C(=O)OCC(C)C)CC1 (stereo not given)	Tau filament bind 4µM, HEK293 cAMP ctrl inconclusive, TSHR ag inconclusive
O=C1c2ccccc2C(=O)N1CCCSc1nc2ccccc2o1	Tau filament bind 3.98µM, HEK293 cAMP ctrl 3.98µM, TSHR ag inconclusive, ERK AVP inh inconclusive (no result: PK Bst)
O=C(NCc1ccccc1)NC1(C(=O)Nc2ccc3c(c2)OCCO3)CCCCC1	TSHR ag 2µM
COc1cccc2c1[C@@H]1CN(CCCCn3c(=O)[nH]c4c(sc5ncc(-c6ccccc6)nc54)c3=O)C[C@H]1CO2	Tau filament bind inconclusive, TSHR ag inconclusive, ERK AVP inh inconclusive (no result: PK Bst)
C=C1c2c(Cl)ccc(O)c2C(O)=C2C(=O)[C@@]3(O)C(O)=C(C(N)=O)C(=O)[C@@H](N(C)C)[C@@H]3[C@@H](O)[C@H]12	none (no result: PK Bst)
CCN1CCCC1CNC(=O)c1cc2c(C)nc3ccccc3c2o1 (stereo not given)	none
Cc1nc(N)sc1-c1csc(Nc2ccccn2)n1	Tau filament bind 25µM, FLuc inh 13µM (no result: PK Bst)
CCOC(=O)c1nn(-c2ccc(OC)cc2)c(=O)c2c(N)scc12	Tau filament bind 15.8µM, ERK AVP inh inconclusive
CS(=O)(=O)Nc1cccc(-c2ccc3ncnc(Nc4ccc(F)cc4)c3c2)c1	HEK293 cAMP ctrl inconclusive, TSHR ag inconclusive (no result: PK Bst)
CCOC(=O)c1c(C2CCN(C(=O)OCC)CC2)nc2ccccn12	HEK293 cAMP ctrl 0.32µM, TSHR ag inconclusive (no result: PK Bst, ERK AVP inh)
O=C(OCC(=O)c1cccs1)c1ccccc1	FLuc inh 13µM (no result: PK Bst)
